The values below come from PubChem BioAssay (NCATS).

The target of assay [1] is Bile acid receptor (Homo sapiens) (UniProt Q96RI1). As to the kind of experiment: qHTS assay for small molecule antagonists of farnesoid X receptor signaling (AID 588526). Also: % is scaled to controls: 0 for no effect and ±100 for the full control effect. Put shortly:
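Concentration-response titrations were fitted to the Hill equation for half-maximal inhibition and maximal response, with data normalised to 50 uM chenodeoxycholic acid and DMSO control wells. Cells: FXR-UAS-bla HEK293T, dialyzed FBS.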
In general terms: Quantitative high-throughput screening tests each substance at several concentrations.

Assay [2] addresses Vitamin D3 receptor (Homo sapiens) (UniProt P11473). Put plainly: qHTS assay for small molecule antagonists of vitamin D receptor signaling (AID 588541).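 Also: receptor activated by calcitriol during compound treatment; series mostly up to about 77 µM; % is scaled to controls: 0 for no effect and ±100 for the full control effect.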 The method, boiled down: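 VDR-UAS-bla HEK293T cells (2000/well, 2% charcoal-stripped FBS) were treated with titrated compounds plus 1-alpha,25-dihydroxyvitamin D3 (50 nM or 3 nM final) for 16 h at 37 C. CCF4 beta-lactamase fluorescence was read; Hill fits gave IC50.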

The target is the same in assay [3]. As to the kind of experiment: qHTS assay for small molecule agonists of vitamin D receptor signaling (AID 588543).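 Also: 0% = DMSO basal and 100% = reference agonist control.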 Put shortly:
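Agonist-mode beta-lactamase reporter: HEK293T VDR-UAS-bla cells in charcoal-stripped 2% FBS, compound series 16 h 37 C, CCF4 2 h RT. EC50 from Hill fit, scaled against DMSO and 50 nM calcitriol control.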

For assay [4], the target named is Thyroid hormone receptor beta (Homo sapiens) (UniProt P10828). As to the kind of experiment: qHTS assay for small molecule agonists of thyroid hormone receptor beta signaling (AID 588545). Put shortly:
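HEK 293 TR-UAS-bla; agonist mode; 18 hrs, 37 C; CCF4, ex 405/em 460 and 530 nm; norm. T3 10 nM = 100%, DMSO = 0%; Hill fit → EC50, efficacy.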

Assay [5] is described as follows: qHTS assay for small molecule antagonists of retinoid X receptor alpha signaling (AID 588546; active = well fitted inhibition curve with a large enough effect in the signal ratio, with a control signal flat, not every such curve was filed as active; the % refers to the signal ratio;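 also: cells stimulated with 9-cis-retinoic acid as agonist; % is scaled to controls: 0 for no effect and ±100 for the full control effect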). The following applies: HEK293T RXRa-UAS-bla, beta-lactamase ratio, antagonist mode; measured here: W530 green channel, cytotoxicity proxy. The method, boiled down: (§1)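 Beta-lactamase reporter inhibition, read as CCF4 fluorescence ratio (ex 405, em 460/530 nm) after 2 h at RT. HEK293T UAS-bla cells, 2500/well, were stimulated with 9-cis-RA at 500 or 100 nM final alongside test compound for 18 h at 37 C.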

Assay [6] deals with Retinoic acid receptor RXR-alpha (Homo sapiens) (UniProt P19793). The assay is described as above. The following applies: HEK293T RXRa-UAS-bla, beta-lactamase ratio, antagonist mode. The method, boiled down:
as §1

Assay [7] deals with Thyroid hormone receptor beta (Homo sapiens) (UniProt P10828). Put plainly: qHTS assay for small molecule antagonists of thyroid hormone receptor beta signaling (AID 588547; active = well fitted inhibition curve with a large enough effect in the signal ratio, with a control signal flat, not every such curve was filed as active; the % refers to the signal ratio;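 also: cells stimulated with 0.4 nM T3 agonist during compound exposure; series mostly up to about 77 µM; % is scaled to controls: 0 for no effect and ±100 for the full control effect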). The following applies: TR-UAS-bla HEK293, beta-lactamase ratio, antagonist mode, 18 h. Put shortly:
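TR-UAS-bla GripTite HEK293 cells in 2% charcoal/dextran FBS medium were preincubated 4 h at 37 C, given compound (0.59 nM to 92 uM) plus 0.4 nM T3 (final) for 18 h, then CCF4 for 2 h at RT; Hill fit gave IC50.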

In assay [8] the target is Voltage-gated inwardly rectifying potassium channel KCNH2 (Homo sapiens) (UniProt Q12809). As to the kind of experiment: qHTS Assay for Small Molecule Inhibitors of the Human hERG Channel Activity (AID 588834; active = well fitted inhibition curve with a large enough effect;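 also: top concentration of the series differs between compounds; % is scaled to controls: 0 for no effect and ±100 for the full control effect; lower thallium flux fluorescence means stronger hERG block; nearly all actives have a fitted effect of over 50% in size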). Put shortly:
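Kinetic FDSS fluorescence; U2OS + hERG BacMam (~100 virus particles/cell); FluxOR Tl+ flux; ~10 min cpd; AC50 (Hill).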

The nature of assay [9]: qHTS assay for small molecule agonists of the antioxidant response element (ARE) signaling pathway (AID 651741; active = well fitted activation curve with a large enough effect in the signal ratio; the % refers to the signal ratio; also: % of control where 0% means no effect). The method, boiled down: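 ARE-bla HepG2 cells (beta-lactamase reporter under ARE control) were plated at 2,000 cells/well, preincubated 5 h at 37 C/5% CO2, then treated with DMSO-dissolved compounds for 16 h at 37 C; LiveBLAzer B/G FRET substrate added, fluorescence read after 2 h at room temperature.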

A short description of assay [10]: qHTS assay for small molecule activators of the p53 signaling pathway (AID 651743; active = well fitted activation curve with a large enough effect in the signal ratio, not every such curve was filed as active; the % refers to the signal ratio; also: series mostly up to about 92 µM; % of control where 0% means no effect). The following applies: HCT-116 p53RE-bla, beta-lactamase FRET ratio, 16 h; stronger effect = higher value. The method, boiled down: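 p53RE-bla HCT-116 cells with a stably integrated beta-lactamase reporter under p53 response elements were plated, rested 5 hours at 37 C/5% CO2, then exposed to compounds in DMSO for 16 hours at 37 C. LiveBLAzer B/G FRET substrate was read after 2 hours at room temperature.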

Assay [11] deals with Glucocorticoid receptor (Homo sapiens) (UniProt P04150). Put plainly: qHTS assay for small molecule antagonists of glucocorticoid receptor signaling (AID 588533; active = well fitted inhibition curve with a large enough effect in the signal ratio, with a control signal flat, not every such curve was filed as active; the % refers to the signal ratio). Put shortly: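 Antagonist-mode qHTS: compound titrations added to GRE-bla HeLa cells, then dexamethasone 2 nM final; 18 h, 37 C. CCF4 FRET fluorescence normalized to dexamethasone and DMSO; IC50 from Hill fit.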
Chain of Glucocorticoid receptor (Homo sapiens) (P04150 whole entry, looked up): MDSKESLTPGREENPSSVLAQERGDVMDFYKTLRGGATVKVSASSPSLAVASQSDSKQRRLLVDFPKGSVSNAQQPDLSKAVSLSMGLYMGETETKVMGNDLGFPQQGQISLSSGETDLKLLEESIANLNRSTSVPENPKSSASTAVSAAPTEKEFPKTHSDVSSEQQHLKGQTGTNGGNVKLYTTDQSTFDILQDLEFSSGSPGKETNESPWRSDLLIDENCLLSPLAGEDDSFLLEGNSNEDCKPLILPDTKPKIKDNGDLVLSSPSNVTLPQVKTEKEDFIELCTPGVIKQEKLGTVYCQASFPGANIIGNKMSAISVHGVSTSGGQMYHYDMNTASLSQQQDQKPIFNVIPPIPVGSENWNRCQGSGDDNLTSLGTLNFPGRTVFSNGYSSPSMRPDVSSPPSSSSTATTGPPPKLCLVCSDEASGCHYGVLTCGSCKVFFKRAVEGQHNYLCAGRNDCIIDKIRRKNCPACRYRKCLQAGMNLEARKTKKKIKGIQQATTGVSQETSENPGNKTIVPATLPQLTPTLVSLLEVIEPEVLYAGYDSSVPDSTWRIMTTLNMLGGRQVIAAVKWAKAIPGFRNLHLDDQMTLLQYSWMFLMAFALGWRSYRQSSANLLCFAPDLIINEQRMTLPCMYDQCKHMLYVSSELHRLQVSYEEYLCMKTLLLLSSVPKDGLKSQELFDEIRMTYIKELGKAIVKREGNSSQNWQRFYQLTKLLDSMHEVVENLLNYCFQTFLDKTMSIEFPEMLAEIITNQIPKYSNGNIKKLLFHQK
The nature of assay [12]: qHTS assay for small molecule antagonists of peroxisome proliferator-activated receptor delta signaling (AID 588535; active = well fitted inhibition curve with a large enough effect in the signal ratio, with a control signal flat, not every such curve was filed as active; the % refers to the signal ratio;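 as to max response: cells co-treated with a PPAR-delta agonist as stimulator during compound exposure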). The following applies: HEK293T PPARd-UAS-bla, beta-lactamase FRET ratio, 18 h; 460 nm channel. Put shortly:
(§2)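 GeneBLAzer PPAR-delta-UAS-bla HEK293T cells in medium with 2% charcoal/dextran FBS were preincubated 5 hrs at 37 C, then given compounds, incubated 18 hrs at 37 C, and read by CCF4 beta-lactamase fluorescence; IC50 from Hill fits.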

Assay [13] has as its target Peroxisome proliferator-activated receptor delta (Homo sapiens) (UniProt Q03181). The description is as above. Put shortly:
as §2

Assay [14] in a line: qHTS assay for small molecule agonists of retinoid X receptor alpha signaling (AID 588544).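 As to activation: 0% = DMSO basal wells and 100% = reference agonist.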 The following applies: HEK293T RXRa-UAS-bla, beta-lactamase reporter, 18 h; 530 nm emission.
The target of assay [15] is Retinoic acid receptor RXR-alpha (Homo sapiens) (UniProt P19793). Described as above.
Chain of Retinoic acid receptor RXR-alpha (Homo sapiens) (P19793 whole entry, looked up): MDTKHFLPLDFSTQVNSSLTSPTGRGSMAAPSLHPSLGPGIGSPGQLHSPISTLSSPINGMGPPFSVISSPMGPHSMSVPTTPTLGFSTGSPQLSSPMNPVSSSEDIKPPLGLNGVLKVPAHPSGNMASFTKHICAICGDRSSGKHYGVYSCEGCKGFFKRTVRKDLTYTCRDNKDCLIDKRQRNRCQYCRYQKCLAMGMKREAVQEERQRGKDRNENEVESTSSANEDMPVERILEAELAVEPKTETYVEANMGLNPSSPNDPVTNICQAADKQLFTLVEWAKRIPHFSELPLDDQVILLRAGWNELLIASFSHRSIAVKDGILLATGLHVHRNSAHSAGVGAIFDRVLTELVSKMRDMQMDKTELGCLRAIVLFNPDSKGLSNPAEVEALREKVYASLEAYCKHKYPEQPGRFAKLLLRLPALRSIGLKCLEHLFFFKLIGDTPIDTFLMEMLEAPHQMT
The nature of assay [16]: qHTS assay for small molecule activators of the nuclear factor-kappa B (NF-kB) signaling pathway (AID 651749; active = well fitted activation curve with a large enough effect in the signal ratio; the % refers to the signal ratio; also: series mostly up to about 77 µM; % of control where 0% means no effect). The following applies: NF-kB-bla ME-180 cells, beta-lactamase FRET ratio, 16 h; stronger effect = higher value. Put shortly:
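ME-180 cells stably carrying a beta-lactamase reporter under an NF-kB response element were exposed to compound or DMSO vehicle for 16 hr at 37C, 5% CO2. Pathway activation was read by FRET, since reporter expression disrupts FRET.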

In assay [17] the target is Glucocorticoid receptor (Homo sapiens) (UniProt P04150). Put plainly: qHTS assay for small molecule agonists of glucocorticoid receptor signaling (AID 588532; active = well fitted curve in the direction sought with a large enough effect in the signal ratio, with a control signal flat; the % refers to the signal ratio;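 also: 100% = dexamethasone at 0.1 µM and 0% = DMSO only wells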). The following applies: HeLa MMTV-bla, beta-lactamase ratio, agonist, 18 h; stronger effect = higher value; percent of dexamethasone control, DMSO zero. The method, boiled down:
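Stimulation of a glucocorticoid response element-driven beta-lactamase gene was measured in HeLa cells. Responses were scaled between DMSO basal and 0.1 uM dexamethasone, then fitted for half-maximal stimulation.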

Assay [18] concerns the target Peroxisome proliferator-activated receptor gamma (Homo sapiens) (UniProt P37231). As to the kind of experiment: qHTS assay for small molecule agonists of peroxisome proliferator-activated receptor gamma signaling (AID 588536; active = well fitted curve in the direction sought with a large enough effect in the signal ratio, with a control signal flat, not every such curve was filed as active; the % refers to the signal ratio;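 also: 0% = DMSO basal wells and 100% = rosiglitazone at 2 µM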). The method, boiled down:
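PPAR-gamma-UAS-bla HEK293 cells in medium with 1% charcoal/dextran-treated FBS were exposed to compounds for 16 h at 37 C. Beta-lactamase activity was read with CCF4 substrate (405 nm excitation, 460/530 nm emission).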

The target is the same in assay [19]. Put plainly: qHTS assay for small molecule antagonists of peroxisome proliferator-activated receptor gamma signaling (AID 588537; active = well fitted inhibition curve with a large enough effect in the signal ratio, with a control signal flat, not every such curve was filed as active; the % refers to the signal ratio;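 also: reporter cells co-stimulated with 50 nM rosiglitazone agonist during compound treatment; % of control where 0% means no effect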). The method, boiled down:
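PPAR-gamma-UAS-bla HEK293 cells (3000/well, 1% charcoal/dextran-stripped FBS) were preincubated 6-6.5 h at 37 C, given titrated compounds, then stimulated with 50 nM rosiglitazone for 16 h. Beta-lactamase activity was read with CCF4 dye; IC50 came from Hill fits.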

Where “and” joins values, the source holds several entries; their conditions need not be identical. Equal values may be shown once. Inconclusive results are not listed. Calls of active or inactive are those of the source. Unless noted, calls follow the shape of the full dose curve.

Chain of Peroxisome proliferator-activated receptor gamma (Homo sapiens) (P37231 whole entry, looked up): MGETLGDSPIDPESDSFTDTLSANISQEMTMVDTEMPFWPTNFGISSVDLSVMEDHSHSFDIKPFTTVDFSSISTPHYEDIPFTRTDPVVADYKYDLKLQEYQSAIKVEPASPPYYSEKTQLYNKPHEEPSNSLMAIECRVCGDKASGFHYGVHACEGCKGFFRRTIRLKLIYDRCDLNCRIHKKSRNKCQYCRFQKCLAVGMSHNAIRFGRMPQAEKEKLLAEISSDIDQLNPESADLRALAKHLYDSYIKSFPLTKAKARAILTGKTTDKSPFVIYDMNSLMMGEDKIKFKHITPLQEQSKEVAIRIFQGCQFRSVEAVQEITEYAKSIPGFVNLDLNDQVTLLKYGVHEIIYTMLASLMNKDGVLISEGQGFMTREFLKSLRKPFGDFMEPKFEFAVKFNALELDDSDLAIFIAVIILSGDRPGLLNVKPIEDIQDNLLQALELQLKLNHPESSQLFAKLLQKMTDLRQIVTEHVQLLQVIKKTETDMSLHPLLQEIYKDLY
Chain of Thyroid hormone receptor beta (Homo sapiens) (P10828 whole entry, looked up): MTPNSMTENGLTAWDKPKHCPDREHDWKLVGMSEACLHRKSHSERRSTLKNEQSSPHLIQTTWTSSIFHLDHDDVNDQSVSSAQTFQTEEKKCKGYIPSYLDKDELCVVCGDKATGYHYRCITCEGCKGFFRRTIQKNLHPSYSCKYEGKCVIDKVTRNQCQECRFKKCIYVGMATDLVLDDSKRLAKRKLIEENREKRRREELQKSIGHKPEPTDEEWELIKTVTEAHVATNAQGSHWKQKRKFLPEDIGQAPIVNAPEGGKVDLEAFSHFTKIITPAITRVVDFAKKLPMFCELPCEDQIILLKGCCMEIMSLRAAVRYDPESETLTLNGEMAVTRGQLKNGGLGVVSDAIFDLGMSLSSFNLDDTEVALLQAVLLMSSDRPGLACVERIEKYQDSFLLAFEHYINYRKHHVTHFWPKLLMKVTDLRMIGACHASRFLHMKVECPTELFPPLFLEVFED
Chain of Bile acid receptor (Homo sapiens) (Q96RI1 whole entry, looked up): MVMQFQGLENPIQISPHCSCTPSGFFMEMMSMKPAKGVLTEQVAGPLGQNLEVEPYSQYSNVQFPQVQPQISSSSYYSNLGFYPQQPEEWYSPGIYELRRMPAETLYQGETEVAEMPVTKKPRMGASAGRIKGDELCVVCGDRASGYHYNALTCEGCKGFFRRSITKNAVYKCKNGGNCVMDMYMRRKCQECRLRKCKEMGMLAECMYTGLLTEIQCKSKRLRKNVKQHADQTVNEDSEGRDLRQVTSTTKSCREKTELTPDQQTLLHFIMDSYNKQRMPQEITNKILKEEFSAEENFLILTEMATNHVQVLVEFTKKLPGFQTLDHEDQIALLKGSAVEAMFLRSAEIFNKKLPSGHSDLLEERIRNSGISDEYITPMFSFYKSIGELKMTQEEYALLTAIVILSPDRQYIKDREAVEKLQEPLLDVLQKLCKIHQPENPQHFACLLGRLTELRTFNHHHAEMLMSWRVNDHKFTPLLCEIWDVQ
Chain of Vitamin D3 receptor (Homo sapiens) (P11473 whole entry, looked up): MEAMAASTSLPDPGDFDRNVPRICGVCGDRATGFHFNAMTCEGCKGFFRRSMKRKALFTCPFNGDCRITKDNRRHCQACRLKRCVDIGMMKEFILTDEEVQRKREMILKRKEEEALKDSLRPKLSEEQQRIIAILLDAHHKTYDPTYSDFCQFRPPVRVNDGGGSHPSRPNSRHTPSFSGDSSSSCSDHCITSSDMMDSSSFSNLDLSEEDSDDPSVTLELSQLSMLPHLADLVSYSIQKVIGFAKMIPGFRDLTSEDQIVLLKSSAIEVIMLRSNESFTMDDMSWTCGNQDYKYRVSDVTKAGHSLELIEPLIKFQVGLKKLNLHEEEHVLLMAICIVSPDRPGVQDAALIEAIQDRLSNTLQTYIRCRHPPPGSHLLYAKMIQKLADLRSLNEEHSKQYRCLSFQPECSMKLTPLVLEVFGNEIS
Chain of Voltage-gated inwardly rectifying potassium channel KCNH2 (Homo sapiens) (Q12809 whole entry, looked up): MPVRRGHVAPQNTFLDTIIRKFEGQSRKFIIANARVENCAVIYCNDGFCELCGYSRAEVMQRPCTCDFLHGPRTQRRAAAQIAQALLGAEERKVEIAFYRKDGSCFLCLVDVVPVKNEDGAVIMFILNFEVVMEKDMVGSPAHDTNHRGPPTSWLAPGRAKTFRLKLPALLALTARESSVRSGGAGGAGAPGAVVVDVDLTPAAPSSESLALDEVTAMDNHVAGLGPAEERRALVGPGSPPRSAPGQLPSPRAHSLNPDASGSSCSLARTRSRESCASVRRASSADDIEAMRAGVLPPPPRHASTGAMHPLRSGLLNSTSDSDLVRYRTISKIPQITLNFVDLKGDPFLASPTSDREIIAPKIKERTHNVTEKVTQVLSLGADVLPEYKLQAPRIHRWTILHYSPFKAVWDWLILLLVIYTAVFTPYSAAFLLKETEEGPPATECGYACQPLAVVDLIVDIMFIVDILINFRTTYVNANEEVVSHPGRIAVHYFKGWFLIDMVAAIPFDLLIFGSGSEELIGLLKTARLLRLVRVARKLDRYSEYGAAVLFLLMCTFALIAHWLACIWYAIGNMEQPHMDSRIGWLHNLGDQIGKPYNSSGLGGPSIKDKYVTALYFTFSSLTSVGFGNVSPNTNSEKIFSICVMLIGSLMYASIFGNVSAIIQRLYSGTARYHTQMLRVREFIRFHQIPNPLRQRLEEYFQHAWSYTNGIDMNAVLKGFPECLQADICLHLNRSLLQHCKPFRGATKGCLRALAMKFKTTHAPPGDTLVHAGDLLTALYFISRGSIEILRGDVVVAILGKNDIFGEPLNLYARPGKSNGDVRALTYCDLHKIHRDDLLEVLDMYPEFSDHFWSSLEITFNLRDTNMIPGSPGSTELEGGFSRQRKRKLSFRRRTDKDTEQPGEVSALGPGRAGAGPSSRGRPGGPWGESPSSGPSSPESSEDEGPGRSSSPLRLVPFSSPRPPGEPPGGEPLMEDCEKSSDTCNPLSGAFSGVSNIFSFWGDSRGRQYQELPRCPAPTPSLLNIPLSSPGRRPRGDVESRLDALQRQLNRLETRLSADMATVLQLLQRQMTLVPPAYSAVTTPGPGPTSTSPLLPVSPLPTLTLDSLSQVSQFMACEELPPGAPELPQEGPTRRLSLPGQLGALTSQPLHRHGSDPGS
Chain of Peroxisome proliferator-activated receptor delta (Homo sapiens) (Q03181 whole entry, looked up): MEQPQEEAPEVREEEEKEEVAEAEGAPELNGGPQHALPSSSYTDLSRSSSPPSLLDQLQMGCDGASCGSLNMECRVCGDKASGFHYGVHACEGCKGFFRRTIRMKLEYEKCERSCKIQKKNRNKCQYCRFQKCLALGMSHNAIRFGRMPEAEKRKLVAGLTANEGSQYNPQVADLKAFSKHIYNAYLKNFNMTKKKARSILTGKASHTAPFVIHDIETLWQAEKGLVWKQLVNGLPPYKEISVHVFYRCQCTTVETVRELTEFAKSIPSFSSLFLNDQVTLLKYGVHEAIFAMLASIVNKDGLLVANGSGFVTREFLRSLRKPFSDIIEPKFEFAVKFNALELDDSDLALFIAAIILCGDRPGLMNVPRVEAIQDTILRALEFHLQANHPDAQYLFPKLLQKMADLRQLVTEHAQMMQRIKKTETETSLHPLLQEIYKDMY

With `COc1ccccc1[N+](=O)[O-]`, the compound was called inactive in assay [1], in assay [2], in assay [3] and in assay [4]. Moreover, the max response in [5] is -6.53% and 1.73%; in [6], 20.4% (inactive) and 0.175% (inactive). In addition, in assay [7], the activity change % (negative = inhibition) is -3.34% (inactive) and -9.45% (inactive). Also, the Potency result in assay [8] and in assay [9] was “inactive” each time. In addition, the activation in assay [10] is -2.31% (inactive) and 1.29% (inactive).

With `CC#N`, the compound was classed as inactive in assay [1], in [11], in [15] and in assay [4]. The max response was 21.5% in assay [12], 8.5% in assay [14], -2.35% in assay [5] and 10.2% (inactive) in [6]. Further, the Potency entry in [13] and in assay [8] was “inactive” throughout. Further, the activity change % (negative = inhibition) in assay [7] was 12.3% (inactive). Besides, the activation in assay [10] is -3.18% (inactive); in assay [16] it was -1.06% (inactive).

As to `CCOCCO`, the call in assay [1], in assay [18], in assay [2], in assay [3] and in assay [15] was inactive. Moreover, the activation in assay [17] is -1.34% (inactive); in [10] it was -2.61% (inactive); in assay [16], -1.02% (inactive). The values for the max response in [14], in assay [5] and in assay [6] were 9.04%, 1.51% and 7.78% (inactive), respectively. In addition, the activity change % (negative = inhibition) in [7] is -11.8% (inactive). Besides, the Potency result in [8] and in assay [9] was “inactive” throughout.

For `O=C(O)c1c(Cl)cccc1Cl`, the call in assay [1], in assay [18], in [15] and in assay [4] was inactive. Besides, the max response in [14] was -13.5%; in assay [5], 2.22%; in assay [6] it was 13.3% (inactive). Moreover, the activity change % (negative = inhibition) in assay [7] is 3.89% (inactive). Besides, the Potency entry in [8] and in assay [9] was “inactive” each time. The activation in [10] was -0.426% (inactive).

Consider `c1ccc2[nH]cnc2c1`, for which the result in [1], in [18], in assay [19], in [2], in [3] and in [15] was inactive. The call in [4] was inactive. Besides, the max response in assay [14] is -10.3%. Besides, in [7], the activity change % (negative = inhibition) is 2.62% (inactive). Moreover, in assay [8], the Potency result is “inactive”. In addition, the activation was 0.533% (inactive) in [10] and 1.42% (inactive) in [16].

With `C=CCOC(=O)CCCCCCCC`, the outcome in assay [1], in assay [18], in [19], in assay [2], in assay [3] and in [4] was inactive. Further, the max response is -1.68% in assay [5] and -5.32% (inactive) in [6]. In addition, the activity change % (negative = inhibition) in assay [7] was -0.411% (inactive). In [9], the Potency result was “inactive”. The activation in assay [10] is -2.19% (inactive).

In the case of `Nc1c(Cl)cc(Cl)cc1Cl`, the compound was called inactive in [1], in assay [11], in [18], in assay [19], in assay [2] and in assay [3]. Also, the compound was called inactive in assay [15] and in [4]. Also, the max response was 1.78% in assay [12], -8.9% in [14], 1.94% in [5] and 4.53% (inactive) in assay [6]. Further, the Potency entry in assay [13], in assay [8] and in assay [9] was “inactive” in each case. In assay [7], the activity change % (negative = inhibition) was 14.8% (inactive). The activation in assay [10] is -0.29% (inactive).

`Cc1nc2ccc(Cl)cc2[nH]1`: the call in [1], in assay [18], in assay [19], in [2], in assay [3] and in assay [15] was inactive. Further, in assay [4], the outcome was inactive. Besides, the max response is -24.2% in assay [14] and -9.52% in assay [5]. Also, the activity change % (negative = inhibition) in assay [7] was 9.04% (inactive). Also, the Potency result in assay [8] and in [9] was “inactive” in each case. Also, the activation in [10] is -1.34% (inactive).
